Data on 14 compounds can be found in PubChem BioAssay (NCI).

Values joined by “and” are separate entries in the source; they are usually repeats but may differ in a detail not shown here. Identical values can stand only once. Compounds without any hit were thinned out: in the full panel of roughly 83,000, 20% have a hit.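 Method: cells in 96-well plates; compound added at one concentration; 48 h incubation; percent growth measured; values under 10 scored active.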 Values without a mark were called inactive. Active and inactive are the calls of the source.

The assay deals with MDA-MB-468 breast. In words: NCI-60 one-dose screen, 48 h (100 = growth as untreated, 0 = no growth, -100 = all killed). The conditions noted are these: 10 µM unless noted.
Take `O=C(CSc1cc[n+](CCCCO)c2ccccc12)n1ccc2ccccc21`: the growth is 108%. Regarding `O=c1[nH]c(-c2ccccn2)nc2sc3c(c12)CCCCCC3`, the growth is 37.8%. To `CCOC(=O)Nc1ccc2c3c(cccc13)-c1ccccc1-2` belongs -11.5% (active); to `CN(C)c1ccc(C(=NO)c2ccc(N(C)C)cc2)cc1`, -0.198% (active); to `O=C(Nc1cc(C(F)(F)F)cc(C(F)(F)F)c1)c1cc(Cl)ccc1O`, -24% (active) and -1.83% (active). As for `COc1ccc(/C=C2\CN(C(=O)C(Cl)Cl)C/C(=C\c3ccc(OC)cc3)C2=O)cc1`, the figure is -27.5% (active); as for `O=C(Oc1ccccc1Cl)c1ccc(Cl)cc1Cl`, 103%. As to `COc1ccc(NC(=O)c2ccc3c(c2)nc(-c2cc4ccccc4[nH]c2=O)n3-c2cc(C(C)(C)C)[nH]n2)cc1`, the growth was 95%. To `COc1cc(NC(C)CN(CC(C)C)C(C)C)c2ncccc2c1` (centres undefined) belongs -15.4% (active); to `N#Cc1c(-c2ccc(Cl)cc2)nc(NN=Cc2ccc[nH]2)nc1N1CCOCC1`, 78.2%. In the case of `Cc1cn(-c2cc(NC(=O)c3cncc(C#Cc4cnc5ccc(O[C@H]6CCOC6)nn45)c3)cc(C(F)(F)F)c2)cn1`, the growth is 145%. As for `Nc1nc(Nc2ccc(Cl)cc2)nn1S(=O)(=O)c1ccc(-c2ccc(F)cc2)cc1`, the figure is 96.2%.

As to `C[C@H]1c2[nH]c3ccccc3c2C[C@H]2C(=O)N(CCCCCCC(=O)NO)CC(=O)N21`, the growth is 60.3%. To `CCC(C)(c1cc(C(C)(C)C)c(O)c(C(C)(C)C)c1)c1cc(C(C)(C)C)c(O)c(C(C)(C)C)c1` belongs 112%.
